From the supplement of paper PMC11732987, “Enantioselective OTUD7B fragment discovery through chemoproteomics screening and high-throughput optimisation” (Communications Chemistry, 2025)

How the values were obtained:
Assay in all cases: log2 ratio of Biotin-Ahx-Ub-VS probe labelling (fragment/DMSO); higher = less target engagement (more negative = stronger competition), active = hit call of the paper (q ≤ 0.05, log2 ratio ≤ -1)
Conditions in all cases: compound concentration: 200 uM; treatment time: 3 h
[1] = target: USP9X (UniProt Q93008)
How it was run: (§1)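 HEK293T lysate (495 µg per sample, in Tris/CHAPS/IGEPAL buffer with protease inhibitors) was treated in triplicate with fragment at 200 µM or with DMSO for 3 h. It was then treated with Biotin-Ahx-Ub-VS (0.5 µM final) for 1 h. Labelled DUBs were NeutrAvidin-enriched, digested with LysC and trypsin, and run by diaPASEF LC-MS/MS. Spectronaut label-free quantities were global-median-normalised. Values are average log2 ratios fragment/DMSO by unpaired t-test, using proteins with ≥2 unique peptides.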

[2] = target: UniProt O00487
How it was run: as §1

[3] = target: UniProt O00507
How it was run: as §1

[4] = target: UniProt P51784
How it was run: as §1

[5] = target: T1, UniProt Q5T2D3
T1 sequence (whole entry): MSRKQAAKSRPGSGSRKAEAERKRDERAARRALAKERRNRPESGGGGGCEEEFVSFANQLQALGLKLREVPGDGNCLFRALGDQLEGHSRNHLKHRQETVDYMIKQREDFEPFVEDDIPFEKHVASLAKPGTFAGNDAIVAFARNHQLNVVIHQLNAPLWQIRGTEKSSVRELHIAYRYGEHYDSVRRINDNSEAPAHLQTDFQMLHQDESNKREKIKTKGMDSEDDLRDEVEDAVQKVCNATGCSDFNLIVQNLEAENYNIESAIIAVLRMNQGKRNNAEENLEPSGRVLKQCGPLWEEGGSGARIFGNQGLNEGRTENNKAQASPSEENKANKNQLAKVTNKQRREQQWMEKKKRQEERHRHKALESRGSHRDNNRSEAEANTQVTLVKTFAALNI
How it was run: as §1

[6] = target: T2, UniProt Q8TE49
T2 sequence (whole entry): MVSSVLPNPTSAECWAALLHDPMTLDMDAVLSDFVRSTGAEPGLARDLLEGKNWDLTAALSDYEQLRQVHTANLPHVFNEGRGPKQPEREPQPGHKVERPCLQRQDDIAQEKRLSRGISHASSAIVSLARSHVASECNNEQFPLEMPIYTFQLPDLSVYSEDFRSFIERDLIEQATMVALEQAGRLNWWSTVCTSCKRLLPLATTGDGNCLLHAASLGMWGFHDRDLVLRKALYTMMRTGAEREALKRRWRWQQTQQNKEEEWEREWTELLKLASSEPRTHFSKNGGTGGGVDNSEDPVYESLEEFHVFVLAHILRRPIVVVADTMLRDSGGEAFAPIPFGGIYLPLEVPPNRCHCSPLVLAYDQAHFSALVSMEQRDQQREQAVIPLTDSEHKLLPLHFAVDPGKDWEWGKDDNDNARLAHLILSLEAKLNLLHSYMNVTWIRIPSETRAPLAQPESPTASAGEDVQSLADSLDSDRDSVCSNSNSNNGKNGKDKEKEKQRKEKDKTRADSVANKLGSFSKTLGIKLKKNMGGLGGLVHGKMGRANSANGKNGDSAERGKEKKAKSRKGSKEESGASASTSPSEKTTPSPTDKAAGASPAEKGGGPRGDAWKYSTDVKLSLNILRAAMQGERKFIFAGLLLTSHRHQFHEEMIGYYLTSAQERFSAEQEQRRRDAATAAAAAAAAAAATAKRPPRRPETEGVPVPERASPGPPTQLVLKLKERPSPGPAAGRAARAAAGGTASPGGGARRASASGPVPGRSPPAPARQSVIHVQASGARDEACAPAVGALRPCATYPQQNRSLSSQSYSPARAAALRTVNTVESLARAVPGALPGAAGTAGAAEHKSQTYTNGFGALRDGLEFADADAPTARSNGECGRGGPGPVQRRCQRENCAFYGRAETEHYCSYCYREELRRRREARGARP
How it was run: as §1

[7] = target: T3, UniProt Q9P2H5
T3 sequence (whole entry): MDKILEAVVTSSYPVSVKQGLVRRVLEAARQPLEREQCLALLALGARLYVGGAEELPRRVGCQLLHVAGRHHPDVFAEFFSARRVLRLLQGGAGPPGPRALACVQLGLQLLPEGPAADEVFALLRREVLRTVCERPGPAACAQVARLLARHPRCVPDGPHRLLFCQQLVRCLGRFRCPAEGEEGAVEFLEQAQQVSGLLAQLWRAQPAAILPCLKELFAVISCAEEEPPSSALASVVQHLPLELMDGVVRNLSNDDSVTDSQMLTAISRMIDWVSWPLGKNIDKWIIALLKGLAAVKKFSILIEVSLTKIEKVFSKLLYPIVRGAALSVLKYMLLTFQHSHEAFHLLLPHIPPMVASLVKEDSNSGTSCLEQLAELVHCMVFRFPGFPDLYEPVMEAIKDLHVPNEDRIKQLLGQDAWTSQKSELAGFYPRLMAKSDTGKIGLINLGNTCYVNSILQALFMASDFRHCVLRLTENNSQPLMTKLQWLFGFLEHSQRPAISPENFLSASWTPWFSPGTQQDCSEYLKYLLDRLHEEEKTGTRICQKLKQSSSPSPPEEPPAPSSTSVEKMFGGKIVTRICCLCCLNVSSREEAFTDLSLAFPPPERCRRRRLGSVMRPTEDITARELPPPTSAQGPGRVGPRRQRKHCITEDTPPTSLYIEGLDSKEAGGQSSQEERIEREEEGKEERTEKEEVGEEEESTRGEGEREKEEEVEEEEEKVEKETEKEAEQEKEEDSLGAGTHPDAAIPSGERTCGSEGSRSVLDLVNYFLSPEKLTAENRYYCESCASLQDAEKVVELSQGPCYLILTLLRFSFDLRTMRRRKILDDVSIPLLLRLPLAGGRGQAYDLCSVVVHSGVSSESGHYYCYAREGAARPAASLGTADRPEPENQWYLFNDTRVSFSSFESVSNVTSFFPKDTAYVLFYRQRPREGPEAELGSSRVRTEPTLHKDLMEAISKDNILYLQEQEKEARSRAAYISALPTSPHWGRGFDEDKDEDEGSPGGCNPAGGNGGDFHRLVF
How it was run: as §1

[8] = target: T4, UniProt Q9UGI0
T4 sequence (whole entry): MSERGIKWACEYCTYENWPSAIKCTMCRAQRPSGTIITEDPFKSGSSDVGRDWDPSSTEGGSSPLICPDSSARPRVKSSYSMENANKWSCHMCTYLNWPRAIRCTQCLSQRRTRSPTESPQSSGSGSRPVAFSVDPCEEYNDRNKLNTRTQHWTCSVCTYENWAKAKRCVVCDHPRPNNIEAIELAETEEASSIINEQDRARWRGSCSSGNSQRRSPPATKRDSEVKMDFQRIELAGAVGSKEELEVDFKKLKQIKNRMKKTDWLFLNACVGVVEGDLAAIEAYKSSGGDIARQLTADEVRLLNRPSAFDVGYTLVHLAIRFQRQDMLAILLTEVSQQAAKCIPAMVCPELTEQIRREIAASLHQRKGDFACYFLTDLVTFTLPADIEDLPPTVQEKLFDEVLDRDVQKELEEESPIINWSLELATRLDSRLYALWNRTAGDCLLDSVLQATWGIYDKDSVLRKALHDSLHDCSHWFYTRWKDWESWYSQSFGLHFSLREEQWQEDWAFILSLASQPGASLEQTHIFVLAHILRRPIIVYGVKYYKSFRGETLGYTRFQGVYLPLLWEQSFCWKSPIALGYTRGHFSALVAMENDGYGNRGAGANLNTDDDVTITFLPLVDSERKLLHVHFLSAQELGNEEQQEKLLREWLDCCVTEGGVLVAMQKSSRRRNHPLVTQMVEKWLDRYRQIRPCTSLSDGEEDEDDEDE
How it was run: as §1

[9] = target: T5, YOD1 (UniProt Q5VVQ6)
T5 sequence (whole entry): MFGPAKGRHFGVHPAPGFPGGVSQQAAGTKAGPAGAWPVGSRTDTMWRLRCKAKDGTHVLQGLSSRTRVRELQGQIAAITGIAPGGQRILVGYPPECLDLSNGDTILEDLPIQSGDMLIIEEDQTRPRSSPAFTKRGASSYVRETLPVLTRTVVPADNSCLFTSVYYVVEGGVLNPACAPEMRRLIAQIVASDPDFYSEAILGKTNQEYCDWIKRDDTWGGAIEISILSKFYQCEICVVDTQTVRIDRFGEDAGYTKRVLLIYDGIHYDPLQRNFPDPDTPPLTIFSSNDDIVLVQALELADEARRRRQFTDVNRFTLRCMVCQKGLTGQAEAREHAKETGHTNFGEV
How it was run: as §1

Measured: log2 ratio of Biotin-Ahx-Ub-VS probe labelling

Chain of UniProt O00487 (O00487 whole entry): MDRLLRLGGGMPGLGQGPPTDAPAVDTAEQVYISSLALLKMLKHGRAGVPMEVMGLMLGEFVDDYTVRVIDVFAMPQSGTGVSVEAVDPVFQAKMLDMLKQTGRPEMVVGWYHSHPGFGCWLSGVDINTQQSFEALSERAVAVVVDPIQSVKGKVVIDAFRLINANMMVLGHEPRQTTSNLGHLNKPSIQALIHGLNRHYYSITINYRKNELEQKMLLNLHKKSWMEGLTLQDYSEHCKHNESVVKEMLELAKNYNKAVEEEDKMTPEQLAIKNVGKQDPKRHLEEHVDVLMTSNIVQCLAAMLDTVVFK
Chain of USP9X (Q93008 whole entry, the tested form may be a part): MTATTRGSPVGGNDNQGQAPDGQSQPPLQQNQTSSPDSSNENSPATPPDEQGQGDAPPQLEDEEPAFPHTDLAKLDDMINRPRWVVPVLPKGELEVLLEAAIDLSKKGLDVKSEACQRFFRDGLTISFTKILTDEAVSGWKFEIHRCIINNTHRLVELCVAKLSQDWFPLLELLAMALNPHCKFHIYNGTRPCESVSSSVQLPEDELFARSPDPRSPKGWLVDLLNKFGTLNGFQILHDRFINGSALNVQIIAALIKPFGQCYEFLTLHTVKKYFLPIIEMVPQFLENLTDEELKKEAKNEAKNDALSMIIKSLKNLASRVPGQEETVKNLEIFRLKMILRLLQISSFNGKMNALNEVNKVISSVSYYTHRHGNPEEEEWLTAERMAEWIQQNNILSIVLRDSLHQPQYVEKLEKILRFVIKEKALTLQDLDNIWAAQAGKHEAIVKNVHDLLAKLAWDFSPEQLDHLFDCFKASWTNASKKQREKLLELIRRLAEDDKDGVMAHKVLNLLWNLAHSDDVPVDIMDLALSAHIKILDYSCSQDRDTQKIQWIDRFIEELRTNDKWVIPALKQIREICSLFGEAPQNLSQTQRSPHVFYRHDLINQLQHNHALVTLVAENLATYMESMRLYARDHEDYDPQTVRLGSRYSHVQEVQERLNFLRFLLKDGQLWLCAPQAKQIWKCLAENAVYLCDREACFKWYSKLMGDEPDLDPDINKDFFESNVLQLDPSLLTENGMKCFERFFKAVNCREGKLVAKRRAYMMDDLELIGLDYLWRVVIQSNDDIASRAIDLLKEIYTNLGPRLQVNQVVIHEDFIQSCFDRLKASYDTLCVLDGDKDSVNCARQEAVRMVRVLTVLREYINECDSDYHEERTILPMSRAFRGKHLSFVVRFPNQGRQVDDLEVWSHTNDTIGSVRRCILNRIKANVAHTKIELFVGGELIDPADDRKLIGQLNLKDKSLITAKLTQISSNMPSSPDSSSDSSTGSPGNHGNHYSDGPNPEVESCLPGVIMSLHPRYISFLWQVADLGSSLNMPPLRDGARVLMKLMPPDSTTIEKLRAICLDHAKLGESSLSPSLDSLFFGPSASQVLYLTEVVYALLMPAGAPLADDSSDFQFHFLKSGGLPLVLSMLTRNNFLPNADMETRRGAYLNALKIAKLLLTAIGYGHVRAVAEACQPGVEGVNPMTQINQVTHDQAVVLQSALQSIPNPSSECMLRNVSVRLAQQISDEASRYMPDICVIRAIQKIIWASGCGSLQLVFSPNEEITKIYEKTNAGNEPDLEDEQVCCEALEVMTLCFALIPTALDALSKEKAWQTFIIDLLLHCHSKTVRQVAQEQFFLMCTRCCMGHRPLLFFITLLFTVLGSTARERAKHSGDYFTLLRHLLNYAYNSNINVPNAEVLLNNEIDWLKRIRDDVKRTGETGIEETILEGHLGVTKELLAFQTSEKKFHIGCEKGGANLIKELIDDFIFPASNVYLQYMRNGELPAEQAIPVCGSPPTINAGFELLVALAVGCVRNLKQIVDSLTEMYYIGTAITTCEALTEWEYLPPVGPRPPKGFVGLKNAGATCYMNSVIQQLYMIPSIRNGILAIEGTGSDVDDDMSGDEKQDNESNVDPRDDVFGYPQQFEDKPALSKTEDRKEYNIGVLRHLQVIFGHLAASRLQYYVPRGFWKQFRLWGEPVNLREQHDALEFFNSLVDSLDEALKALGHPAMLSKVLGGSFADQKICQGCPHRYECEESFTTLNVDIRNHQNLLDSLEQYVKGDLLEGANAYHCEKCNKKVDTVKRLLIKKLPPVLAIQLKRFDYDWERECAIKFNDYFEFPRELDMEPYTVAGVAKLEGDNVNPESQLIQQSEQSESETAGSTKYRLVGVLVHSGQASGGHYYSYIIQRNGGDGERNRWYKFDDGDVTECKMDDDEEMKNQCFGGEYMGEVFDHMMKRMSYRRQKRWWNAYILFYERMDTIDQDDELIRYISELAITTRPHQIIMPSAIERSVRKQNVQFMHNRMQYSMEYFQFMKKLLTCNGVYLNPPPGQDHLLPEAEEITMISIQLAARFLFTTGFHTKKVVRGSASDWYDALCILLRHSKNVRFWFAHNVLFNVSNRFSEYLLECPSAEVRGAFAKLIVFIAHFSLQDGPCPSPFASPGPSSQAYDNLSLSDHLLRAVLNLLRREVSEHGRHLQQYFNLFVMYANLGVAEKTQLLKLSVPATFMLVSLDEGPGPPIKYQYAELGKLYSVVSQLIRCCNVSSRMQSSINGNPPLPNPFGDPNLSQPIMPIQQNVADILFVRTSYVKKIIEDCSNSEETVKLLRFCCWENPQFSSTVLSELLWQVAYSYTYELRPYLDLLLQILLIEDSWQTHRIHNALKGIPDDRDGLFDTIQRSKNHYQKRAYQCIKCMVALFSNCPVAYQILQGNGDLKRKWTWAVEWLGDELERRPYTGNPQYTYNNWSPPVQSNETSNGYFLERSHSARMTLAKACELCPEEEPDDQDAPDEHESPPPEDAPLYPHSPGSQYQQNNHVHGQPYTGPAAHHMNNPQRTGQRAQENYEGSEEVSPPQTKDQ
Chain of UniProt P51784 (P51784 whole entry): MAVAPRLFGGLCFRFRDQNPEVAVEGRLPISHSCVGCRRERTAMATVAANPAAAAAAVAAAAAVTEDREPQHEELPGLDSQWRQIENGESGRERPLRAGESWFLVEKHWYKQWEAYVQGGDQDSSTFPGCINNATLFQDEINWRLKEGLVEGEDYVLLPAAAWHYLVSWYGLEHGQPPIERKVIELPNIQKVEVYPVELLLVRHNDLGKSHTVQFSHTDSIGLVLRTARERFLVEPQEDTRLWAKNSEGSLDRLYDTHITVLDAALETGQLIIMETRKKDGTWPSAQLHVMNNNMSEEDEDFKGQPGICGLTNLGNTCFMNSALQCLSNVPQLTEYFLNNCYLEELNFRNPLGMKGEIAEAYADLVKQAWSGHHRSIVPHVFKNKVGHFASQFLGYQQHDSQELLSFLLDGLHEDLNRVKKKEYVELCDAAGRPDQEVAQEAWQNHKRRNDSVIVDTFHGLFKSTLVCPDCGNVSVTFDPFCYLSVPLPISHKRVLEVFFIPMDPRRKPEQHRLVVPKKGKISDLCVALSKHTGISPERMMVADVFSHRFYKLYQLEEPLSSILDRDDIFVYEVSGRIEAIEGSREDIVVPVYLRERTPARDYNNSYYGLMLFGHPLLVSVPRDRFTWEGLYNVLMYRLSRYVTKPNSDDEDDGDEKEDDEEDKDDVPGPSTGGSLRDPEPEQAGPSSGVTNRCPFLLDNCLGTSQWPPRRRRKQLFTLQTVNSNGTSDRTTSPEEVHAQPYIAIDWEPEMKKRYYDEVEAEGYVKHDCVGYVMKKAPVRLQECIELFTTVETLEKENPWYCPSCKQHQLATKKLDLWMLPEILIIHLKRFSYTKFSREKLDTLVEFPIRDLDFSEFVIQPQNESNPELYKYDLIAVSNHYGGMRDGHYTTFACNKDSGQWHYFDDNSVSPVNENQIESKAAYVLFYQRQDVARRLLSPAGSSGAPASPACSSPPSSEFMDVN

Cc1ccc(CN(CCO)C(=O)CCl)cc1
active: [8] -1.16
inactive: [1] -0.526 | [2] -0.0465 | [3] -0.468 | [4] -0.204 | [5] -0.439 | [6] -0.837 | [7] -0.351 | [9] -0.163
